In the supplement of paper PMC9694430:
Counter-ions that a name gives are not always drawn.

What was measured:
Assay in all cases: thermal shift delta Tm vs DMSO control; higher = stronger stabilization (binding)
Conditions in all cases: 12.5 µM; protein concentration 2 µM
[1] = test system: LOC_OS01G01410-cb001
Summary of the method: (§1)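 Purified, E. coli-expressed rice kinase domain constructs were tested by differential scanning fluorimetry in 96-well plates: 19.5 μl of 2 μM kinase in 100 mM potassium phosphate pH 7.5, 150 mM NaCl, 10% glycerol, 5 × SYPRO Orange, plus compound in DMSO. Fluorescence was read from 25°C to 95°C at 0.05°C/s. Melting temperatures came from Boltzmann fits, and the shift is the triplicate mean relative to protein with DMSO alone.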

[2] = test system: LOC_OS01G02750-cb003
Summary of the method: as §1

[3] = test system: LOC_OS01G10900-cb004
Summary of the method: as §1

[4] = test system: LOC_OS01G13800-cb001
Summary of the method: as §1

[5] = test system: LOC_OS01G14860-cb001
Summary of the method: as §1

[6] = test system: LOC_OS01G21960-cb002
Summary of the method: as §1

[7] = test system: LOC_OS01G39600-cb002
Summary of the method: as §1

[8] = test system: LOC_OS01G48390-cb002
Summary of the method: as §1

[9] = test system: LOC_OS01G51400-cb002
Summary of the method: as §1

[10] = test system: T1, LOC_OS01G52050-cb004
T1 sequence (whole entry): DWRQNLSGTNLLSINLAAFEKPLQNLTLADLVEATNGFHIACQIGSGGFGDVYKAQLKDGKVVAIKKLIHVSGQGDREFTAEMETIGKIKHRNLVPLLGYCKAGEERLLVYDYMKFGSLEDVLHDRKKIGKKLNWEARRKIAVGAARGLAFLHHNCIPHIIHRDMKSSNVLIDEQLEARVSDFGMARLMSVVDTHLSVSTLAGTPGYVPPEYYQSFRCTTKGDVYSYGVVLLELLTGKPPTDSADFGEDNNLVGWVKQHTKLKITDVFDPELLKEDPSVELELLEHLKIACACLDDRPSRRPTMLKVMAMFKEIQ
Summary of the method: as §1

Row | SMILES | thermal shift delta Tm [1] [°C] | thermal shift delta Tm [2] [°C] | thermal shift delta Tm [3] [°C] | thermal shift delta Tm [4] [°C] | thermal shift delta Tm [5] [°C] | thermal shift delta Tm [6] [°C] | thermal shift delta Tm [7] [°C] | thermal shift delta Tm [8] [°C] | thermal shift delta Tm [9] [°C] | thermal shift delta Tm [10] [°C]
1 | N[C@@H]1CCCN(c2c(/C=C3\SC(=O)NC3=O)cccc2-c2ccccc2)C1 | 0.41 | 0.59 | 0.27 | -0.81 | 0.66 | 0.65 | 0.1 | 0.27 | 0 | -0.01
2 | Cc1cccc(Nc2nc(NC3CCCCC3N)ncc2C(N)=O)c1 (stereo not drawn) | 0.04 | 1.48 | 0.43 | -0.24 | 1.5 | 1.75 | 0.32 | 0.09 | 0.29 | 6.64
3 | Cc1ccccc1-n1c(Cn2nc(-c3cccc(O)c3)c3c(N)ncnc32)nc2cccc(C)c2c1=O | 0.31 | 0.33 | 0.02 | -0.2 | -0.04 | 0.03 | -0.15 | 0.39 | 0.33 | 
4 | Cc1nc2c(-c3cnc(N)nc3)nc(N3CCOCC3)nc2n1C(C)C | 0.02 | 0.81 | 0.35 | 0.04 | -0.18 | 0.83 | 1.29 | 0.44 | 0.69 | 
5 | COc1cc(Nc2c(C#N)cnc3cc(OCCCN4CCN(C)CC4)c(OC)cc23)c(Cl)cc1Cl [Bosutinib (SKI-606)] | 0.89 | 0.44 | -0.3 | 0.52 | 0.06 | -0.08 | -0.04 | 0.05 | -0.09 | 0.17
6 | Cc1cn(-c2cc(NC(=O)c3ccc(C)c(Nc4nccc(-c5cccnc5)n4)c3)cc(C(F)(F)F)c2)cn1 [Nilotinib (AMN-107)] | 1.05 | 0.56 | 0.78 | -0.11 | 0.32 | 0.28 | 0.67 | 0.45 | 0.48 | -0.02
7 | Nc1ccc(C(=O)Nc2cccc(-c3nc(N4CCOCC4)c4oc5ncccc5c4n3)c2)cn1 | 1.9 | 1.58 | 1.27 | 0.49 | 0.58 | 0.56 | 0.13 | 0.28 | 0.29 | 0.45
8 | CC(C)(C)NC(=O)c1cncn1C1CCN(c2ccc(-c3nnc(C(F)(F)F)o3)cn2)CC1 | 0.22 | 0.89 | 0.11 | -0.25 | 0.2 | 0.13 | -0.63 | 0.3 | 0.06 | 0.97
9 | CN1CCC(CNc2ccc3ncc(-c4cccc(OC(F)(F)F)c4)n3n2)CC1 [SGI-1776 free base] | 0.34 | 4.11 | 3.96 | 0.13 | 0.51 | 2.41 | 0.68 | 0.82 | 0.07 | 3.81
10 | CC(C)(C)c1ccc(S(=O)(=O)/C=C/C#N)cc1 | -0.73 | -1.97 | -1.97 | 0.14 | -0.21 | 1.29 | -0.46 | 0.36 | 0.18 | -3.59
11 | CC(C)c1ccc2oc3nc(N)c(C(=O)O)cc3c(=O)c2c1 [Amlexanox] | 0.99 | 0.05 | 0.62 | -0.62 | 0.4 | -0.2 | 2.5 | -0.03 | 0.2 | 1.26
12 | CC1=C(C(=O)Nc2ccc3[nH]ncc3c2)C(c2ccc(F)cc2)NC(=O)N1 (stereo not drawn) | 0.44 | 1.19 | 0.21 | 0.88 | 0.96 | 0.9 | 0.5 | 0.28 | 0.23 | 4.76
13 | CCOc1cc2ncc(C#N)c(Nc3ccc(F)c(Cl)c3)c2cc1NC(=O)/C=C/CN(C)C [Pelitinib (EKB-569)] | 0.85 | 0.32 | 1.14 | 0.55 | 4.99 | 1.49 | 4.78 | 0.69 | 0.03 | 3.13
14 | COc1nccnc1NS(=O)(=O)c1ccc(NC(=O)/C=C/c2ccc([N+](=O)[O-])s2)cc1 [Necrosulfonamide] | 1.29 | 0.21 | 2.42 | 1.27 | 0.78 | 0.24 | -1.55 | 0.84 | -0.04 | 0.81
15 | O=C(O)c1ccc2c3c1cccc3c(=O)n1c3ccccc3nc21 | 3.12 | 0.97 | 0.69 | 0.32 | 1.4 | 0.71 | 0.62 | 0.91 | 0 | 1.18
16 | Cc1cc(Nc2cc(N)ncn2)c(=O)n2c1C(=O)NC21CCCCC1 | 0.09 | 0.56 | 3.66 | -0.03 | 1.91 | 0.49 | -0.58 | -0.04 | 0.24 | -0.14
17 | CN1CCN(c2ccc3nc(-c4c(N)c5c(F)cccc5[nH]c4=O)[nH]c3c2)CC1 [Dovitinib (TKI258) Lactate] | 5.96 | 2.78 | 4.81 | 1.06 | 2.06 | 3.87 | 4.79 | 3.22 | 1.02 | 6.95
18 | O=S(=O)(c1cccc2c(I)cccc12)N1CCCNCC1 | 0.23 | 0.79 | 0.56 | 0.43 | 0.67 | 0.53 | 0.27 | 1.35 | 0.24 | 2.58
19 | FC(F)(F)c1ccc(CNc2ccc(Cc3c[nH]c4ncc(Cl)cc34)cn2)cn1 [Pexidartinib (PLX3397)] | 1.9 | 3.35 | 3.09 | 0.85 | 1.22 | 2.07 | 2.41 | 6.28 | 0.37 | 10.2

Row | SMILES | thermal shift delta Tm [1] [°C] | thermal shift delta Tm [2] [°C] | thermal shift delta Tm [3] [°C] | thermal shift delta Tm [4] [°C] | thermal shift delta Tm [5] [°C] | thermal shift delta Tm [6] [°C] | thermal shift delta Tm [7] [°C] | thermal shift delta Tm [8] [°C] | thermal shift delta Tm [9] [°C] | thermal shift delta Tm [10] [°C]
20 | CCN(CC)CCNC(=O)c1c(C)[nH]c(/C=C2\C(=O)Nc3ccc(F)cc32)c1C [Sunitinib] | 3.95 | 1.72 | 0.25 | -0.3 | 1.43 | 2.21 | 2.9 | 1.72 | 0.22 | 7.91
21 | O=C(/C=C/c1ccc2ccccc2n1)c1ccncc1 | 0.4 | -1.2 | 1.49 | 0.45 | 1.08 | 2.15 | -0.61 | 0.91 | 0.46 | -0.48
22 | CC(C)S(=O)(=O)c1ccc2nccc(Nc3ccc4scnc4c3)c2c1 | 0.88 | 1.53 | 0.44 | 0.78 | 0.59 | 0.58 | 0.91 | 2.39 | 0.31 | 3.11
23 | C=CC(=O)Nc1cccc(Nc2nc(Nc3ccc(Oc4ccnc(C(=O)NC)c4)cc3)ncc2F)c1 | 4.52 | 1.34 | 1.05 | 0.7 | 4.66 | 2.14 | 1.74 | 0.98 | 0.31 | 3.1
24 | CNC(=O)c1cc(Oc2ccc(NC(=O)Nc3cc(C(C)(C)C)nn3-c3ccc4ncccc4c3)c(F)c2)ccn1 [Rebastinib (DCC-2036)] | 1.21 | 0.84 | 0.98 | 0.38 | 7.66 | 1.31 | 0.57 | 1.3 | 0.47 | 1.95
25 | CNC(=O)Nc1ccc(-c2nc(N3CC4CCC(C3)O4)c3cnn(C4CCC5(CC4)OCCO5)c3n2)cc1 | 0.49 | 1.08 | 0.69 | 0.32 | 0.37 | 1.21 | -0.16 | 0.79 | 0.4 | 0.38
26 | CN1CCC(Nc2nc(Nc3ccc(Oc4ccccc4)cc3)c3c(=O)[nH]cc(Br)c3n2)CC1 | 1.56 | 2.82 | 0.27 | 0.59 | 2.99 | 2.71 | 0.76 | 2.51 | 0.72 | 4.93
27 | C=CC(=O)N1CCC(Oc2cc3c(Nc4ccc(Cl)c(Cl)c4F)ncnc3cc2OC)CC1 [Poziotinib (HM781-36B)] | 0.75 | 0.07 | 0.6 | -0.34 | 0.65 | 0.36 | 1.56 | 0.49 | -0.16 | 1.24
28 | CCOc1ccn(-c2ccc(F)cc2)c(=O)c1C(=O)Nc1ccc(Oc2ccnc(N)c2Cl)c(F)c1 | 0.18 | 1.95 | 0.48 | 0.21 | 3.61 | 0.65 | -0.36 | 2.33 | 0.21 | 0.98
29 | CN1CCN(C2CCN(C(=O)Nc3cc(Oc4ccc(NC(=O)C5(C(=O)Nc6ccc(F)cc6)CC5)c(F)c4)ccn3)CC2)CC1 [Golvatinib (E7050)] | -0.03 | 1.21 | 0.95 | 0.07 | 0.62 | 0.11 | 0.93 | 2.98 | 0.51 | 0.09
30 | N=C(N)NC(=N)NCCc1ccccc1 [Phenformin HCl] | 0.54 | 0.14 | 0.3 | -0.2 | 0.25 | 0.77 | -0.37 | 0.38 | 0.25 | 0.48
31 | COc1ccc(/C=C/C(=O)C2(C(=O)/C=C/c3ccc(OC)c(OC)c3)CCCCC2)cc1OC | 0.52 | 0.5 | 1.18 | 0.16 | 0.18 | 0.55 | 0.02 | 0.51 | 0.07 | 0.63
32 | N#C/C(=C\c1ccc(O)c(O)c1)C(=O)NCc1ccccc1 [AG-490 (Tyrphostin B42)] | 2.63 | 17.9 | 0.93 | 1.74 | 1.27 | 1.78 | -0.2 | 1.08 | 0.47 | 0.46
33 | CN1c2ccccc2C(=O)Nc2cnc(Nc3ccc(N4CCC(O)CC4)cc3)nc21 | 0.94 | 1.24 | 3 | -0.58 | 0.36 | 0.64 | 0.1 | 0.29 | 0.1 | 0.63
34 | CC(C)(C)Cn1c(N)nc2ccc(-c3[nH]c(C(C)(C)C)nc3-c3ccc(F)cc3)nc21 | 0.51 | -0.68 | 0 | -0.49 | -0.02 | -0.11 | -0.5 | 1.19 | -0.1 | -0.09
35 | CC(C)CC(NC(=O)C(Cc1ccccc1)NC(=O)C(CCC(N)=O)NC(=O)C(Cc1ccc(O)cc1)NC(=O)C(C)NC(=O)CNC(=O)C(CCCCN)NC(=O)C(Cc1c[nH]c2ccccc12)NC(=O)C(NC(=O)C(Cc1c[nH]c2ccccc12)NC(=O)C(CCCCN)NC(=O)CNC(=O)C(CC(N)=O)NC(=O)C(CCC(=O)O)NC(=O)C(Cc1c[nH]c2ccccc12)NC(=O)C(NC(=O)C(Cc1c[nH]c2ccccc12)NC(=O)C(CO)NC(=O)CNC(=O)C1CCCN1C(=O)C(Cc1c[nH]c2ccccc12)NC(=O)C(CCC(N)=O)NC(=O)C(Cc1ccccc1)NC(=O)CNC(=O)C(N)Cc1c[nH]cn1)C(C)O)C(C)O)C(=O)NC(CCCCN)C(=O)NCC(=O)NCC(=O)NCC(=O)NCC(=O)NC(CO)C(=O)NC(CCCNC(=N)N)C(=O)NC(CCCNC(=N)N)C(=O)NC(CCCNC(=N)N)C(=O)NC(CCCNC(=N)N)C(=O)NC(CCCNC(=N)N)C(=O)NC(CCCNC(=N)N)C(=O)NC(CCCNC(=N)N)C(=O)NC(CCCNC(=N)N)C(=O)NC(CCCNC(=N)N)C(=O)O (stereo not drawn) | 0.36 | -0.66 | 1.09 | 1.22 | 0.08 | 1.26 | 2 | 1.2 | -0.25 | 1.43
36 | OC1CCC(Oc2cccc3cnc(Nc4ccc5nc[nH]c5c4)nc23)CC1 (stereo not drawn) | 5.55 | 6.21 | 1.42 | 0.31 | 7.5 | 4.16 | 10.3 | 5.98 | 1.07 | 3.63
37 | COc1cc2ncnc(Nc3ccc(Oc4ccccc4)cc3C)c2cc1OC | 0.68 | 0.9 | 0.3 | -0.47 | 0.22 | 0.26 | 0.05 | 0.79 | 0.08 | 2.07
